GIRK2 act = activators of human GIRK2 potassium channels. HEK293-GIRK2 thallium flux, Thallos fluorescence, MPD. calls only for hits at 25 µM. actives 0.05% (n = 63,000). AID 1259325, 2017; call rule not given here
Large screens that a line does not name were inactive. Many of the other results were omitted from the sample, so hits are more common in it than they were.

CCCCn1c(SCC(=O)NCC2CCCO2)nc2c(-c3ccccc3)c[nH]c2c1=O (centres undefined)	none
Cc1ccccc1-n1nnc(C(=O)NCc2ccc(Br)cc2)c1-c1ccncc1	none
COc1ccc(C)cc1NC(=O)c1cc(=O)c(OCc2ccccc2)co1	none
COc1ccc(-c2noc(-c3ccc4c(=O)n(CCc5ccccc5)c(=O)[nH]c4c3)n2)cc1OC	none
O=C(NCCOc1ccc(-c2ccc(F)cc2)nn1)c1ccccc1Br	none
COc1ccc(CCNC(=O)C2CCCN(c3cnc4ccccc4n3)C2)cc1OC (centres undefined)	none
CCn1c(-n2nc(C)c(C)c2C)nc2c1c(=O)n(CC(N)=O)c(=O)n2C	none
CS(=O)(=O)c1ccc2nc(N(Cc3ccco3)C(=O)c3ccc(Br)s3)sc2c1	none
COC(=O)N1CCc2ccc(Br)cc2C1C(=O)Nc1nccs1 (centres undefined)	GIRK2 act active
CCOC(=O)c1cn[nH]c1S(=O)(=O)N1CCN(c2ccc(C(C)=O)cc2)CC1	none
CN1CCN(c2nc3c(c(=O)[nH]c(=O)n3C)n2CC(O)c2ccccc2)CC1 (centres undefined)	none
Cc1ccccc1-n1nnc(C(=O)Nc2cccc(C(C)C)c2)c1-c1ccncc1	GIRK2 act active
COc1ccccc1-n1c(-c2ccccc2)cn2c3c(=O)n(CC(C)=O)c(=O)n(C)c3nc12	none
COc1ccc(CN2C(=O)C(O)(CC(C)=O)c3c(Cl)ccc(Cl)c32)cc1 (centres undefined)	none
Cc1ccccc1-n1nnc(C(=O)Nc2nccs2)c1-c1ccncc1	none
COc1ccc(CCn2c(C)cn3c4c(=O)n(Cc5ccccc5F)c(=O)n(C)c4nc23)cc1OC	none

Compound activity from PubChem BioAssay.
